The sample as a whole holds a higher share of hits than the screen did.
MARV entry inh = Marburg virus entry inhibition | Marburg virus pseudotyped entry inhibition, cell reporter | Potency, µM (highest dose often 37.8 µM), without a hit: at the highest dose activity change, negative = inhibition, actives largely listed as inhibitors | 1.8% of 300,000 active | AID 540276; calls by dose curve; tested in HEK293 cells; also: potency is read from the fitted curve at half-maximal effect; % is scaled to controls: 0 for no effect and ±100 for the full control effect
CHX counter = counter-screen for Shiga toxin inhibitors: cycloheximide protein synthesis inhibition | cell reporter, cycloheximide protein synthesis inhibition counterscreen | max response, % | 12% of 300,000 active; in the data active = max response mostly above about 13%, no sharp cut-off; inactive = mostly below about 14%; also: read at 38.3 µM for the half of the compounds with a filed dose; 0% is about no effect
VACV Venus inh = inhibitors of vaccinia virus (Venus reporter); AID 720580; Potency, µM (top dose mostly 36.5 µM), inactives show at the highest dose activity change, negative = inhibition, most hits filed as inhibitors; 0.46% of 330,000 active; Vaccinia virus Venus reporter expression, fluorescence; calls by dose curve; tested in A549 cells; also: potency is read from the fitted curve at half-maximal effect; % is scaled to controls: 0 for no effect and ±100 for the full control effect; nearly all actives have a fitted effect of over 30% in size
Shiga inhibitor = Shiga toxin inhibition | Vero cells, Shiga toxin protein synthesis inhibition reporter | inhibition, % at 38.7 µM | 9.2% of 290,000 active; in the data active = inhibition mostly above about 28%, no sharp cut-off; inactive = mostly below about 43%; also: 0% is about no effect
Lassa entry inh = blocks Lassa virus binding to or entry into cells; Potency, µM (doses to about 37.9 µM), for the others: at the top dose activity change, negative = inhibition, hits mostly inhibitors; 1.2% of 300,000 active; Lassa virus pseudotype entry inhibition, cell reporter; calls by dose curve; tested in HEK293 cells; also: potency is read from the fitted curve at half-maximal effect; % is scaled to controls: 0 for no effect and ±100 for the full control effect; nearly all actives have a fitted effect of over 50% in size
Vaccinia mCherry = inhibitors of vaccinia virus infection (mCherry reporter signal); Vaccinia virus mCherry reporter infection, fluorescence; Potency, µM (series often up to 36.5 µM), for inactives: top-dose activity change, negative = inhibition, most hits filed as inhibitors; 0.63% of 310,000 active; calls by dose curve; tested in A549 cells; also: potency is read from the fitted curve at half-maximal effect; % is scaled to controls: 0 for no effect and ±100 for the full control effect; nearly all actives have a fitted effect of over 35% in size
* = called active by the depositor; i = inactive; ? = inconclusive; / = not tested or not shown; [ ] = remark or other dose.

SMILES | MARV entry inh | CHX counter | VACV Venus inh | Shiga inhibitor | Lassa entry inh | Vaccinia mCherry
COc1ccc2nc(SCC(=O)Nc3ccc4c(c3)OCCO4)[nH]c2c1 | 4.8% | 56.6* | -8.8% | 79.8* | 9.2% | -4.1%
COC(=O)CSc1nc2ccccn2c(=O)c1C=O | 12.5%[46.1 µM] | 17.5* | -8.2% | 45.9* | 7.7%[46.1 µM] | i
O=C(Nc1ccc2c(c1)OCO2)N1CCCc2ccccc21 | 0.8%[46.1 µM] | 34.7* | -11.3% | 85.4* | -14.9%[46.1 µM] | -11.7%
Cc1ccc(C(=O)NCCc2nnc3ccc(SCC(=O)N4CCCC4)nn23)cc1 | 6.7% | 42.3* | -10.0% | 53.4* | ? | i
Cc1ccc(CNC(=O)Cn2c(=O)ccc3cc(S(=O)(=O)N4CCC(C)CC4)ccc32)cc1 | / | / | -16.5% | / | -4.5%[46.1 µM] | -15.2%
Cc1cc(NC2CCCCC2)nc(NCc2ccccc2)n1 | 11.6µM* | -4.8 | / | -18.4 | 23.1µM* | /
O=C(N/N=C/c1ccc(O)cc1)c1ccncc1 | 26.6% | 9.8* | 9.7% | 21.1 | -1.7% | -4.6%
O=C1CC(c2ccc(O)c(O)c2)Oc2cc(O)cc(O)c21 (stereo unspecified) | / | -2.3 | -15.0% | 19.2 | / | -10.2%
CCS(=O)(=O)c1nc(S(=O)(=O)c2ccc(C)cc2)c(NCC(C)C)s1 | 7.7%[46.1 µM] | -4.9 | -6.0%[7.34 µM] | 8.1 | -22.4%[46.1 µM] | -10.1%[7.34 µM]
CN(C)c1c(Cl)cc(/C=C/c2ccnc3ccccc23)cc1Br | / | / | -15.8% | / | / | -21.0%
Cc1onc(-c2c(F)cccc2Cl)c1C(=O)Nc1cccc(S(=O)(=O)NCc2ccco2)c1 | -11.9%[46.1 µM] | 38.3* | -11.0% | 58.6* | 0.7% | -16.6%
O=C(/C=C/c1ccccc1)Nn1cnc2ccccc2c1=O | ? | 21.5* | -1.8% | 29.1 | -0.6% | i
O=C1c2ccccc2S(=O)(=O)N1CCOc1ccccc1 | ? | 34.9* | / | 55.8 | ? | /
Cc1c(/C=N/NC(=O)c2cccs2)c2ccccc2n1Cc1ccccc1Cl | 2.91µM* | 22.8* | 9.4% | 30.3* | 4.11µM* | i
CCOC(=O)c1ccc2c(c1)[nH]c(=S)n2CC | / | 29.5* | -12.4% | 87.5* | / | -1.7%
COc1ccc(C2=Nn3c(nc4sc(C(=O)Nc5cccc(C)c5)c(C)c4c3=O)SC2)cc1 | -13.3%[46.1 µM] | / | 2.6% | / | 8.8%[46.1 µM] | -9.0%
CC(/C=C(\C)Nc1ccccc1)=Nc1ccccc1 | ? | 25.7* | -13.1% | 22.8 | / | -7.1%
CCOC(=O)c1c(NC(=O)C2C3CCC(O3)C2C(=O)O)sc(C)c1-c1ccc(C)cc1 (stereo unspecified) | -1.7% | 3.6 | 11.2µM* | 13.2 | -19.1% | /
CCn1cnc2c(Nc3cccc(Cl)c3)nc(N[C@@H]3CCCC[C@@H]3N)nc21 | 11.6µM* | / | / | / | 8.2µM* | /
CCCc1cc(C(=O)NCC(C)C)no1 | / | 33.2* | -18.1% | 116.8* | / | i
O=C1c2ccccc2S(=O)(=O)N1Cc1nc2ccccc2s1 | ? | -3.1 | -4.1% | -22.9 | 1µM* | -13.4%
Cc1ccc(C(=O)N(CC(C)C)c2c(N)n(Cc3ccccc3)c(=O)[nH]c2=O)o1 | 9.3%[46.1 µM] | / | -7.9% | / | -21.8% | i
CCOC(=O)c1csc(NC(=O)c2cccs2)n1 | / | 33.0* | / | 102.8* | / | /
CSc1ccccc1NC(=O)c1csc(C)c1 | / | 30.7* | / | 35.9* | / | /
O=S(=O)(c1ccc(Br)cc1)c1nnn2c1nc(NCCc1ccccc1)c1sccc12 | / | / | -22.9% | / | ? | -28.1%
SMILES | MARV entry inh | CHX counter | VACV Venus inh | Shiga inhibitor | Lassa entry inh | Vaccinia mCherry
O=C(N/N=C1/CCS(=O)(=O)c2ccc(F)cc21)c1ccccn1 | -2.8%[46.1 µM] | 15.2 | -4.1% | 53.9 | 23.6%[46.1 µM] | -9.6%
C/C(=N/NC(=O)c1ccoc1C)C12CC3CC(CC(C3)C1)C2 | 17.7% | 38.6* | 0.7% | 5.2 | 12.0% | /
C/C(=C\C(=O)c1ccccc1)NNc1nc2ccccc2s1 | -1.2%[46.1 µM] | 43.5* | -7.0% | 110.2* | 22.8% | -6.7%
CCCCNC(=O)CSc1nc2ccc(N3CCOCC3)cc2c(=O)n1CCc1ccccc1 | 28.6% | 2.0 | -3.9% | -2.0 | 11.9% | i
C#Cc1cccc(-n2nnc(C(=O)OC)c2-c2ccccc2)c1 | -14.3% | -1.9 | -15.2% | 15.7 | -22.2% | -8.6%
O=C1CC(c2ccc(O)cc2)Oc2cc(O)cc(O)c21 (stereo unspecified) | 15.2% | 14.0* | -20.4% | 35.5 | -0.2% | -12.4%
O=C(NC1=NN(c2ccccc2)CC1)Nc1ccccc1F | / | 35* | / | 37* | / | /
CCn1c2ccccc2c2cc(NC(=O)COC(=O)c3ccc(O)cc3)ccc21 | ? | / | ? | / | ? | 11.2µM*
CCOC(=O)N1CCC2(CC1)C(C#N)=C(N)OC1=C2C(=O)CC(C)C1 (stereo unspecified) | 16.0% | 1.0 | / | -16.1 | -1.4% | /
CCOc1ccc(Nc2cc(C)nc(N3CCOCC3)n2)cc1 | -27.1% | -4.8 | -13.6% | -4.6 | 0.2% | /
CCCc1c(-c2ccc(O)cc2)nn(-c2ccc(O)cc2)c1-c1ccc(O)cc1 | ? | -10.4 | -13.7% | -17.1 | 0.291µM* | i
COc1ccc(OC)c([C@H](O)c2coc3ccc(O)c(CN4CCOCC4)c23)c1 | 15.8% | / | / | / | / | /
O=C(COc1ccc(Br)cc1)N1CCOCC1 | ? | 17.8 | -6.1% | 21.7 | 15.7% | -13.7%
Clc1ccc2nc(-c3ccccc3)c(CN3CCOCC3)n2c1 | ? | 11.5 | / | 54.6 | 8.5% | /
CN(C)c1nc(N)nc(-c2nc3ccccc3s2)n1 | ? | 39.4* | -13.9% | 100.8* | 16.8% | i
CC(C)(C)OC(=O)N1CCC[C@H]1c1nnc(SCc2ccc(Cl)cc2Cl)o1 | 8.91µM* | -2.6 | -26.7% | 30.0 | ? | /
CC(=O)Nc1nc(=O)c2ccccc2s1 | 10.9% | -6.7 | -5.3% | 31.8 | -18.4% | -20.7%
COc1cccc(CNc2nc3nc(C)cc(C)n3n2)c1 | ? | 11.0* | -5.2% | 65.8 | 4.8% | i
Cc1ccc(NC(=O)C(=O)Nc2ccc(C)cn2)nc1 | ? | 50.5* | -12.5% | 84.6* | -0.8%[46.1 µM] | -9.4%
CCOC(=O)c1sc(NC(=O)c2ccc(OC(C)=O)cc2)nc1C | ? | 20.6* | -15.0% | 55.7* | / | -14.9%

Screening data (PubChem)
